Screening results from PubChem BioAssay.
Tb PYK inh: qHTS of Trypanosoma Brucei Inhibitors; hit rate 0.12% among 410,000; Potency, µM (doses to about 76.8 µM), hits mostly inhibitors; pyruvate kinase (Trypanosoma brucei), Q57TT1; TbPYK enzyme, Kinase-Glo Plus ATP luminescence, 45 min; further: nearly all actives have a fitted effect of over 50% in size
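Quantitative HTS: titrated library compounds versus trypanosomal pyruvate kinase in TEA buffer (pH 7.2) containing KCl, MgCl2, BSA and Tween-20. Reactions were initiated with ADP, 130 uM final. Kinase-Glo Plus luminescence was read after 45 min at RT.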
RE007 growth inh: qHTS Assay for Inhibitors of the HIV-1 protein Vpr. S. pombe RE007 Vpr strain, BacTiter-Glo ATP luminescence, 24 h. Potency, µM (titrated, usually from 92.2 µM), most hits filed as inhibitors. hit rate 0.21% among 360,000. AID 651644, 2012; active means well fitted falling curve with a large enough effect; inconclusive means small, poorly fitted or top-dose-only effect; inactive means no such curve, though single readings can be large or run the other way; further: nearly all actives have a fitted effect of over 50% in size
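Fission yeast RE007 carrying one integrated HIV-1 vpr copy, seeded at OD 0.01 in PMG+AL medium with 23 nL pinned compound. Grown 24 h at 30 degrees; viability read by BacTiter-Glo luminescence after 5 min.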
AMA1-RON2 inh: qHTS for Inhibitors of AMA1-RON; Towards Development of Antimalarial Drug Lead: Primary Screen; Plasmodium falciparum AMA1 (3D7) - RON2 peptide interaction; AlphaScreen AMA1-biotinylated RON2 peptide binding; Potency, µM (highest dose often 58.2 µM), hits mostly inhibitors; hit rate 0.2% among 360,000; further: nearly all actives have a fitted effect of over 45% in size
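AMA1 (3D7) with his tag at 25 nM final met compounds first, then biotinylated RON2 peptide at 25 nM; detection used donor plus acceptor beads, 10 µg/mL apiece, read by AlphaScreen after 30 min at room temperature.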
LmPK inhibitor: qHTS Assay for Inhibitors of Leishmania Mexicana Pyruvate Kinase (LmPK); Q27686; purified LmPK, Kinase-Glo ATP luminescence, 1 h; Potency, µM (titrated, usually from 57.5 µM), hits mostly inhibitors; hit rate 0.37% among 290,000
Target sequence (Q27686 whole entry, looked up): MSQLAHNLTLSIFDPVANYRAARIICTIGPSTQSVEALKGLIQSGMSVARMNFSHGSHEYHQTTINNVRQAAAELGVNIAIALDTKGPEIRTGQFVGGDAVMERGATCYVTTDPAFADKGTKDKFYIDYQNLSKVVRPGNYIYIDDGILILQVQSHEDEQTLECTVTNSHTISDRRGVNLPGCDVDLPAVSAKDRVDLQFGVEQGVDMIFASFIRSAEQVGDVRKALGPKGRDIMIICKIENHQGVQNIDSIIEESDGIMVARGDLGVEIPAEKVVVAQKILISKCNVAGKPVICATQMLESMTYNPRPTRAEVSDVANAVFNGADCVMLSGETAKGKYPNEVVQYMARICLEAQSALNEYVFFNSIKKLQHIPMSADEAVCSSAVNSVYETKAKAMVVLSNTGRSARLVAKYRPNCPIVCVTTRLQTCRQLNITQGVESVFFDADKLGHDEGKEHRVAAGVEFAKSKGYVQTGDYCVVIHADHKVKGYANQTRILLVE
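In 50 mM imidazole pH 7.2 with 7 mM MgCl2, LmPK (0.1 nM) turned over PEP (0.5 mM) and ADP (0.1 mM) for 1 h at room temperature. Luciferase read-out of ATP.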
Sm TGR inh: qHTS Assay for the Inhibitors of Schistosoma Mansoni Peroxiredoxins; purified TGR, DTNB reduction, TNB absorbance 405 nm; Potency, µM (highest dose often 114 µM), usual class: inhibitors; Schistosoma mansoni thioredoxin glutathione reductase (TGR), Q962Y6; hit rate 3% among 360,000; further: nearly all actives have a fitted effect of over 60% in size
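TGR 20 nM + NADPH 100 uM (dispensed conc.), cpd preinc 15 min RT; start with NADPH (500 uM addition) then DTNB (15 mM addition). Kinetic TNB absorbance, 405 nm filter. Four-parameter Hill fit across titration.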
Numbers stand for hits; [ ] = dose if it differs, or a comment. Only some compounds are listed: those with a hit (about 3.2% of all), similar ones and a draw of the others. Unless noted, the call rests on the fitted dose curve; in most records, active means well fitted curve in the direction sought with a large enough effect; inconclusive means small, poorly fitted or top-dose-only effect, or another doubt; inactive means no such curve, though single readings can be large; an effect the other way counts as inactive or inconclusive.

How did COc1ccc(CNc2ccccc2)cc1Br do in these assays?
Tb PYK inh: inactive; RE007 growth inh: inactive; AMA1-RON2 inh: inactive; LmPK inhibitor: inactive; Sm TGR inh: inactive

How did CCN(Cc1ccccc1)C(=O)Cn1cnc2c1c(=O)n(C)c(=O)n2C do in these assays?
Tb PYK inh: inactive; RE007 growth inh: inactive; AMA1-RON2 inh: inactive; LmPK inhibitor: inactive; Sm TGR inh: inactive

What do the screens show for `CCOc1ccc(C(C)=O)cc1COC(=O)c1ccc2c(c1)NC(=O)CS2`?
Tb PYK inh: inactive; RE007 growth inh: inactive; AMA1-RON2 inh: inactive; Sm TGR inh: 11µM

What do the screens show for `Cc1cccn2c1nc(=S)n2C(=O)c1ccco1`?
Tb PYK inh: inactive; RE007 growth inh: inactive; AMA1-RON2 inh: inactive; LmPK inhibitor: 10µM; Sm TGR inh: inactive

How did CN1c2ccccc2C(C)(C)C12C=Nc1c(ccc3ccccc13)O2 (stereo not drawn) do in these assays?
Tb PYK inh: inactive; RE007 growth inh: inconclusive; AMA1-RON2 inh: inactive; LmPK inhibitor: inactive; Sm TGR inh: 20µM

What do the screens show for `CCN(CC)c1ccc(NC(=O)CN2C(=O)c3cccnc3Oc3ccccc32)c(C)c1`?
Tb PYK inh: inactive[15.4 µM]; Sm TGR inh: inactive

How did CCOc1ccc(N2C(=O)CC(N(Cc3ccco3)C(C)=O)C2=O)cc1 (stereo not drawn) do in these assays?
Tb PYK inh: inactive; RE007 growth inh: inactive; AMA1-RON2 inh: inactive; LmPK inhibitor: inactive; Sm TGR inh: 50.1µM

What do the screens show for `CCN(CC)S(=O)(=O)c1ccc(C(=O)NCCSc2c(-c3ccc(F)cc3)[nH]c3ccccc23)cc1`?
Tb PYK inh: inactive; Sm TGR inh: inactive

Results for Cc1ccc(-c2n[nH]c(=S)n2Cc2ccccc2)cc1 ?
Tb PYK inh: inconclusive; RE007 growth inh: inactive; AMA1-RON2 inh: inactive; LmPK inhibitor: 12.6µM; Sm TGR inh: inactive

How did CCOC(=O)c1c(C)n(OCc2ccccc2)c2ccc3nonc3c12 do in these assays?
Tb PYK inh: inactive; RE007 growth inh: inactive; AMA1-RON2 inh: inactive; LmPK inhibitor: inactive; Sm TGR inh: inactive

How did CCN1CCN(c2nnc(-n3cccc3C(=O)Nc3cccc(OC)c3)s2)CC1 do in these assays?
Tb PYK inh: inactive[15.4 µM]; Sm TGR inh: inactive

How did CC(C)Cn1cc(NC(=O)N2CCN(c3cccc(Cl)c3)CC2)c2ccccc2c1=O do in these assays?
Tb PYK inh: inactive; Sm TGR inh: inconclusive

What do the screens show for `O=C(CSc1nc2ccccc2n1Cc1ccccc1)N/N=C/c1ccco1`?
Tb PYK inh: inactive; RE007 growth inh: inactive; AMA1-RON2 inh: inactive; LmPK inhibitor: inactive; Sm TGR inh: inactive

Results for CC(C)c1onc(C(=O)N(C)Cc2ccccc2)c1[N+](=O)[O-] ?
Tb PYK inh: inactive; RE007 growth inh: inactive; AMA1-RON2 inh: inactive; LmPK inhibitor: inactive; Sm TGR inh: inactive

Results for CCOC(=O)CC(NC(=O)Cc1cccs1)c1ccccc1Cl (stereo not drawn) ?
Tb PYK inh: inactive; RE007 growth inh: inactive; AMA1-RON2 inh: inactive; LmPK inhibitor: inactive; Sm TGR inh: 89µM

How did CCN(CC)CCn1c(NC(=O)c2ccccc2O)nc2ccccc21 do in these assays?
Tb PYK inh: inactive; RE007 growth inh: inactive; AMA1-RON2 inh: inactive; LmPK inhibitor: inactive; Sm TGR inh: 45µM

What do the screens show for `Cc1oc(-c2ccccc2)nc1CS(=O)CC(=O)N1CCc2ccccc2C1` (stereo not drawn)?
Tb PYK inh: inactive; RE007 growth inh: inactive; AMA1-RON2 inh: inactive; LmPK inhibitor: inactive; Sm TGR inh: 3.2µM

What do the screens show for `Cc1cccc(-c2n[nH]c(=S)n2Cc2ccccc2)c1`?
Tb PYK inh: inconclusive; RE007 growth inh: inactive; AMA1-RON2 inh: inactive; LmPK inhibitor: 17.8µM; Sm TGR inh: inactive

Results for Cn1cccc1C(=O)N1CCC2(CCCN(c3ccccn3)C2)CC1 ?
Tb PYK inh: inactive

How did COc1cc2c(C(=O)N(C)c3cc(Cl)ccc3OC)cn(CC(C)C)c(=O)c2cc1OC do in these assays?
Tb PYK inh: inactive; Sm TGR inh: inactive

How did CCOc1ccc(NCc2nnc(SCc3ccc(Cl)cc3)n2-c2ccccc2)cc1 do in these assays?
Tb PYK inh: inactive; AMA1-RON2 inh: 32µM; LmPK inhibitor: inactive; Sm TGR inh: inactive

How did COc1ccc(C(=O)Nc2nc3ccccc3[nH]2)cc1 do in these assays?
Tb PYK inh: inactive; RE007 growth inh: inconclusive; AMA1-RON2 inh: inactive; LmPK inhibitor: inconclusive; Sm TGR inh: inactive

How did C[C@H](/C=C/[C@H](C)C(C)(C)O)[C@H]1CC[C@H]2/C(=C/C=C3C[C@@H](O)C[C@H](O)C3)CCC[C@]12C do in these assays?
Tb PYK inh: inactive

How did COCCn1c(C)cc(O)c(C(c2ccc(OC)cc2)N2CCN(c3ccccc3)CC2)c1=O (stereo not drawn) do in these assays?
Tb PYK inh: inactive; Sm TGR inh: 8.9µM

Results for CCCCNc1nc(Oc2ccc(=O)n(C)n2)nc(N2CCOCC2)n1 ?
Tb PYK inh: inactive; Sm TGR inh: inactive

How did Cc1ccc(N(Cc2cccs2)C(=O)C(C)Oc2ccc(Cl)c(C)c2)cc1 (stereo not drawn) do in these assays?
Tb PYK inh: inactive; Sm TGR inh: inactive

How did CCOc1ccccc1N1CC(C(=O)Nc2ccccc2N2CCOCC2)CC1=O (stereo not drawn) do in these assays?
Tb PYK inh: inactive; RE007 growth inh: inactive; AMA1-RON2 inh: inactive; LmPK inhibitor: inactive; Sm TGR inh: inactive

How did O=C(CCCCn1c(=O)c2ccccc2n(Cc2cccc(F)c2)c1=O)NCc1ccc2c(c1)OCO2 do in these assays?
Tb PYK inh: inactive; Sm TGR inh: inactive

What do the screens show for `CC(=O)Nc1ccc(S(=O)(=O)N2CCC(NC(=O)C(Cc3cccc(F)c3)NC(C)=O)CC2)cc1` (stereo not drawn)?
Tb PYK inh: inactive; RE007 growth inh: inactive; AMA1-RON2 inh: inactive; LmPK inhibitor: inactive; Sm TGR inh: 44.7µM

How did COc1ccc(C/C(C)=N/NS(=O)(=O)c2ccc(Br)cc2)cc1 do in these assays?
Tb PYK inh: inactive; RE007 growth inh: inactive; AMA1-RON2 inh: inactive; LmPK inhibitor: inactive; Sm TGR inh: 22µM

What do the screens show for `CCOC(=O)c1cc(CC)sc1N1C(=O)CC(Sc2ncccc2C(=O)O)C1=O` (stereo not drawn)?
Tb PYK inh: inactive; RE007 growth inh: inactive; AMA1-RON2 inh: inactive; LmPK inhibitor: inactive; Sm TGR inh: 25.1µM

Results for Cc1cccc(OCCn2cccc2/C=C2/C(=O)NC(=O)N(Cc3ccco3)C2=O)c1 ?
Tb PYK inh: inactive; RE007 growth inh: inactive; AMA1-RON2 inh: inconclusive; LmPK inhibitor: inactive; Sm TGR inh: 3.98µM

Results for O=C(Nc1nccs1)c1cn2ccccc2n1 ?
Tb PYK inh: inactive; RE007 growth inh: inactive; AMA1-RON2 inh: inactive; LmPK inhibitor: 25µM; Sm TGR inh: inactive

Results for COc1ccc(C(=O)NCCc2sc(-c3cccc(F)c3)nc2C)cc1 ?
Tb PYK inh: inactive; Sm TGR inh: inactive

Results for Cc1cc(C)n(CCc2nc(-c3ccc(C)o3)cs2)n1 ?
Tb PYK inh: inactive; RE007 growth inh: inactive; AMA1-RON2 inh: inactive; LmPK inhibitor: inactive; Sm TGR inh: 7.9µM

Results for O=Cc1ccc2noc(-c3ccc(Cl)cc3)c2c1 ?
Tb PYK inh: inactive; RE007 growth inh: inactive; AMA1-RON2 inh: inactive; LmPK inhibitor: inactive; Sm TGR inh: 50.1µM
